# Source: PubChem BioAssay AID463173 (ICCB-Longwood Screening Facility, Harvard Medical School, 2010)
# Screen size: about 52,000 compounds; about 4,300 (8.3%) were called active. Rule as the data show it: active = survival mostly below about 52% (no sharp cut-off); inactive = mostly above about 56%. What follows is part of a selection rich in actives, with near analogues and random picks from the rest.
# Tested on: DeltatarO mutant
# Assay: S. aureus survival, RN4220 and DeltatarO strains – OD600, teichoic acid synthesis inhibitors, primary screen (AID 463173)
# Conditions: S. aureus RN4220 wild type/DeltatarO growth, OD600, 18 h, stronger effect = lower value, screened at 18.75 µg/mL (by protocol)
row,Structure (SMILES),survival
1,Cc1cc(C)nc(-n2nc(C)c3c2N(C)C(=O)CC3c2ccc(Cl)cc2)n1 (stereo not given),73% (inactive)
2,CN(C)c1ccc(-c2nnc(SCC3CCCO3)n2C)cc1 (stereo not given),82% (inactive)
3,CCN(C(=O)Cn1c(=O)oc2cc(Cl)ccc21)c1cccc(C(F)(F)F)c1,67% (inactive)
4,COc1ccc(CNC(=O)CCn2c(=O)c3cccn3c3ccc(F)cc32)cc1OC,91% (inactive)
5,Cc1sc2c(c1C)c(=O)n(Cc1ccccc1)c(=O)n2Cc1ccc(F)cc1,109% (inactive)
6,Cc1oc2ccc(O)c(CN3CCN(Cc4ccccc4)CC3)c2c1C(=O)Nc1ccccc1,68% (inactive)
7,COC(=O)c1c(C)sc(-c2c(-c3cccc(Cl)c3)[nH]c3c2c(=O)[nH]c(=O)n3C)c1O,113% (inactive)
8,N#C/C(=C/c1ccc(Cl)cc1)c1nc(-c2ccc(Br)cc2)cs1,65% (inactive)
9,COc1cccc2c1Oc1nc(-c3ccccc3)nc(SCC(=O)Nc3ccccc3)c1C2,81% (inactive)
10,CCOc1ccc(CNC(=O)C2CCCN(c3nn4cc(-c5ccc(OC)cc5)nc4s3)C2)cc1 (stereo not given),99% (inactive)
11,Cc1cc(C)c2[nH]c(=O)c(CN(Cc3ccco3)C(=S)NCCCN3CCOCC3)cc2c1,78% (inactive)
12,Cc1ccc(NC(=O)c2ccco2)nc1,108% (inactive)
13,COc1ccccc1-c1ccnc2c(-c3ccc(Br)cc3)c(C)nn12,94% (inactive)
14,CCOc1cc(C(=O)N(Cc2nc(-c3ccc(C)cc3)no2)C(C)C)cc(OCC)c1OCC,50% (active)
15,Cc1cccc(NC(=O)CSc2ncc(-c3ccccc3)[nH]2)c1C,51% (inactive)
16,CCCn1c(-c2ccc(F)cc2)cnc1SCC(=O)N1CCCCC1C (stereo not given),74% (inactive)
17,COc1ccc(Nc2ncnc3c2nc2n3CCCC2)cc1Cl,80% (inactive)
18,CCCCn1c(NCc2cc(Br)ccc2O)nc2ccccc21,42% (active)
19,CC1=C(C(=O)Nc2ccccc2C)C(c2cccnc2)n2nc(SCc3ccccc3F)nc2N1 (stereo not given),60% (inactive)
20,Cc1ccc2c(c1)-c1c(cnn1CC(=O)N1CCN(c3cc(Cl)ccc3C)CC1)CO2,49% (inactive)
21,COC(=O)c1c(NC(=O)c2ccc(C(C)(C)C)cc2)sc2c1CCC(C)C2 (stereo not given),85% (inactive)
22,CCOc1cc(OCC)cc(C(=O)Nc2cccc(-c3nc4ccccc4[nH]3)c2)c1,36% (active)
23,CC(NC(=O)c1nn(C)c2c1CSc1ccccc1-2)c1ccccc1 (stereo not given),76% (inactive)
24,CCCOc1ccc(Cn2c(=O)sc3ccccc32)cc1,-1% (active)
25,COc1cc(Br)c(/C=C(\C#N)c2nc3ccccc3[nH]2)cc1OC,110% (inactive)
